Values quoted from earlier work, collected in PubChem BioAssay AID977611.
About 3,900 (100%) of roughly 3,900 compounds were called active. The limit is not given here; nearly all actives have Kd up to about 4200 µM. So high a share suggests a set chosen from earlier hits. The list shows a part of the results. Starred links: 1 amine or outer side, 2 acyl side, 3 side chain; linkers in the order of their positions; H or OH if unused. Where a SMILES comes first, the peptide text is derived from it. Non-standard residues stand in square brackets, D forms with d. Square brackets hold non-standard residues; d marks the D form. Residues, ends and D or L forms follow the SMILES beside them. Peptide text beside a SMILES is read from it. [ ]: non-standard residue; d: D form. Orn(CH(NH2)2) = NC(N)NCCC[C@H](N)C(=O)O; X1 = O=C([C@@H]1CC[C@H](O)N1[*:1])[*:2]; Lys(Me2) = CN(C)CCCC[C@H](N)C(=O)O; Lys(Me) = CNCCCC[C@H](N)C(=O)O

Assay: PubChem AID 977611
Conditions: PDB protein-ligand complexes, literature Kd

In the case of `C[C@H](N)C(=O)N[C@@H](CCCN=C(N)N)C(=O)N[C@H](C(=O)N[C@@H](CCCCN)C(=O)N[C@@H](CCC(N)=O)C(=O)N[C@H](C(=O)N[C@@H](C)C(=O)N[C@@H](CCCN=C(N)N)C(=O)N[C@@H](CCCCN)C(=O)N[C@@H](CO)C(=O)O)[C@@H](C)O)[C@@H](C)O`, the Kd (protein: DNA (cytosine-5)-methyltransferase 3A DNMT3A-DNMT3L, PDB entry 4u7t) is given as 2.14 µM (active).

For H-ARTAA-OH, the Kd (protein: WD repeat-containing protein 5 WDR5, PDB entry 4o45) is given as 70 µM (active).

In the case of `CNCCCC[C@H](NC(=O)[C@H](CCCNC(N)N)NC(=O)[C@H](C)NC(=O)[C@@H](NC(=O)[C@H](CCC(N)=O)NC(=O)[C@H](CCCCNC)NC(=O)[C@@H](N)[C@@H](C)O)[C@@H](C)O)C(=O)N[C@@H](CO)C(=O)N[C@H](C(=O)O)[C@@H](C)O` (H-T[Lys(Me)]QTA[Orn(CH(NH2)2)][Lys(Me)]ST-OH), the Kd (protein: SAWADEE HOMEODOMAIN HOMOLOG 1, PDB entry 4iuv) is given as 1.9 µM (active).

For `CNCCCC[C@H](NC(=O)[C@H](CCCNC(N)N)NC(=O)[C@H](C)NC(=O)[C@@H](NC(=O)[C@H](CCC(N)=O)NC(=O)[C@H](CCCCN)NC(=O)[C@@H](N)[C@@H](C)O)[C@@H](C)O)C(=O)N[C@@H](CO)C(=O)O` (H-TKQTA[Orn(CH(NH2)2)][Lys(Me)]S-OH), the Kd (protein: SAWADEE HOMEODOMAIN HOMOLOG 1, PDB entry 4iuu) is listed as 2.22 µM (active).

For `C[C@H](NC(=O)[C@@H](NC(=O)[C@H](CCC(N)=O)NC(=O)[C@H](CCCCN)NC(=O)[C@@H](N)[C@@H](C)O)[C@@H](C)O)C(=O)N[C@@H](CCCNC(N)N)C(=O)N[C@@H](CCCCN(C)C)C(=O)N[C@@H](CO)C(=O)O` (H-TKQTA[Orn(CH(NH2)2)][Lys(Me2)]S-OH), the Kd (protein: SAWADEE HOMEODOMAIN HOMOLOG 1, PDB entry 4iut) is given as 1.9 µM (active).

In the case of `CC(C)C[C@H](NC(=O)[C@H](CCCNC(N)N)NC(=O)[C@@H](NC(=O)[C@H](CC(=O)O)NC(=O)[C@@H](N)CCC(N)=O)[C@@H](C)O)C(=O)O` (HELM PEPTIDE1{Q.D.T.[NC(N)NCCC[C@H](N[*:1])C(=O)[*:2]].L}$$$$V2.0), the Kd (protein: Na(+)/H(+) exchange regulatory cofactor NHE-RF1, PDB entry 2m0u) is listed as 0.365 µM (active) and the Kd (protein: Na(+)/H(+) exchange regulatory cofactor NHE-RF1, PDB entry 2m0v) is listed as 1.08 µM (active).

In the case of `CC(C)C[C@H](NC(=O)[C@H](C)NC(=O)[C@H](CC(=O)O)NC(=O)[C@H](CC(C)C)NC(=O)[C@@H](N)CC(=O)O)C(=O)N[C@@H](CC(C)C)C(=O)N[C@@H](C)C(=O)N[C@@H](CC(=O)O)C(=O)N[C@@H](CC(C)C)C(=O)N[C@@H](CCC(=O)O)C(=O)O` (H-DLDALLADLE-OH), the Kd (protein: Alpha-parvin, PDB entry 2k2r) is given as 1300 µM (active).

In the case of `CC(C)[C@H](NC(=O)[C@H](CCC(N)=O)NC(=O)[C@@H](NC(=O)[C@H](CCC(=O)O)NC(=O)[C@H](CCCNC(N)N)NC(=O)[C@H](CCCNC(N)N)NC(=O)[C@@H](NC(=O)[C@H](CCCNC(N)N)NC(=O)[C@H](CO)NC(=O)[C@H](CO)NC(=O)[C@@H](N)CCCNC(N)N)[C@@H](C)O)[C@@H](C)O)C(=O)O` (H-[Orn(CH(NH2)2)]SS[Orn(CH(NH2)2)]T[Orn(CH(NH2)2)][Orn(CH(NH2)2)]ETQV-OH), the Kd (protein: second PDZ domain of MAGI-1 (Membrane-associated guanylate kinase), PDB entry 2kpl) is listed as 0.23 µM (active).

In the case of `CSCC[C@H](NC(=O)[C@H](CC(C)C)NC(=O)[C@H](C)NC(=O)[C@H](CC(=O)O)NC(=O)[C@H](CC(C)C)NC(=O)[C@H](C)NC(=O)[C@H](C)NC(=O)[C@@H](NC(=O)[C@H](C)NC(=O)[C@H](C)N)[C@@H](C)O)C(=O)N[C@@H](C)C(=O)N[C@@H](CO)C(=O)N[C@@H](CC(C)C)C(=O)O` (H-AATAALDALMASL-OH), the Kd (protein: Protein-tyrosine kinase 2-beta, Pyk2 FAT domain, PDB entry 3u3f) is given as 8 µM (active).

For `CSCC[C@H](NC(=O)[C@H](CC(C)C)NC(=O)[C@H](CCC(=O)O)NC(=O)[C@H](CC(=O)O)NC(=O)[C@H](CC(C)C)NC(=O)[C@H](CCC(=O)O)NC(=O)[C@H](CCCNC(N)N)NC(=O)[C@@H](N)[C@@H](C)O)C(=O)N[C@@H](C)C(=O)N[C@@H](CO)C(=O)N[C@@H](CC(C)C)C(=O)N[C@@H](CO)C(=O)O` (H-T[Orn(CH(NH2)2)]ELDELMASLS-OH), the Kd (protein: Focal Adhesion Targeting Domain(FAT), PDB entry 1ow6) is listed as 4 µM (active) and the Kd (protein: Focal Adhesion Targeting Domain(FAT), PDB entry 1ow7) is listed as 4 µM (active).

In the case of `CC(C)C[C@H](NC(=O)[C@H](C)NC(=O)[C@H](C)NC(=O)[C@H](CC(C)C)NC(=O)[C@H](CCCNC(N)N)NC(=O)[C@H](CCCNC(N)N)NC(=O)[C@H](CO)NC(=O)[C@H](CC(C)C)NC(=O)[C@H](CCC(N)=O)NC(=O)[C@H](CC(=O)O)NC(=O)[C@@H](N)CCC(=O)O)C(=O)N[C@@H](CCCNC(N)N)C(=O)N[C@@H](CC(N)=O)C(=O)O` (H-EDQLS[Orn(CH(NH2)2)][Orn(CH(NH2)2)]LAAL[Orn(CH(NH2)2)]N-OH), the Kd (protein: Vacuolar protein sorting-associating protein 4A, PDB entry 2jq9) is given as 33.4 µM (active).

For `CC(C)C[C@H](NC(=O)[C@H](CCC(=O)O)NC(=O)[C@H](CC(C)C)NC(=O)[C@H](CC(C)C)NC(=O)[C@H](CC(C)C)NC(=O)[C@H](CCCNC(N)N)NC(=O)[C@H](CC(=O)O)NC(=O)[C@H](CC(C)C)NC(=O)[C@H](CCC(=O)O)NC(=O)[C@H](CO)NC(=O)[C@@H](N)CC(C)C)C(=O)N[C@@H](CC(N)=O)C(=O)O` (H-LSELD[Orn(CH(NH2)2)]LLLELN-OH), the Kd (protein: Focal Adhesion Targeting Domain(FAT), PDB entry 1ow8) is given as 4 µM (active).

In the case of `CC(C)[C@H](NC(=O)[C@H](CCC(N)=O)NC(=O)[C@@H](NC(=O)[C@H](CCC(=O)O)NC(=O)[C@H](CC(N)=O)NC(=O)[C@H](CCCNC(N)N)NC(=O)[C@H](CCC(N)=O)NC(=O)[C@H](CCCNC(N)N)NC(=O)[C@@H](NC(=O)[C@H](CCCNC(N)N)NC(=O)[C@@H]1CC[C@H](O)N1)[C@@H](C)O)[C@@H](C)O)C(=O)O` (H-[X1][Orn(CH(NH2)2)]T[Orn(CH(NH2)2)]Q[Orn(CH(NH2)2)]NETQV-OH), the Kd (protein: Disks large homolog 1, PDB entry 2m3m) is given as 9.63 µM (active).
